Measurements from the supplement of paper PMC8728848.
The sample as a whole holds a higher share of the strongest signals than the screen did.

Tests used:
Assay in all cases: glycan array binding signal (z-score within array); higher = stronger binding
Details in all cases: glycan notation: IUPAC condensed, linker removed
Fuc(a1-2)Gal = target: Fuc(a1-2)Gal
How it was run: (§1)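 Glycan array data were curated from 3228 arrays in the Consortium for Functional Glycomics database and kept only where the protein sequence was available. Glycan names were converted to IUPAC-condensed notation, and columns mapping to the same glycan were averaged. The binding signal is a within-array Z-score, averaged across arrays of the same protein sequence at different concentrations or buffers and across linkers. Negative Z-scores can be read as non-binding.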

[1] = target: Fuc(a1-2)Gal(b1-4)GlcNAc(b1-2)Man(a1-3)[Fuc(a1-2)Gal(b1-4)GlcNAc(b1-2)Man(a1-6)]Man(b1-4)GlcNAc(b1-4)GlcNAc
How it was run: as §1

[2] = target: Fuc(a1-2)Gal(b1-4)GlcNAc(b1-6)GalNAc
How it was run: as §1

[3] = target: Fuc(a1-2)Gal(b1-4)[Fuc(a1-3)]GlcNAc(b1-3)[Neu5Ac(a2-6)Gal(b1-4)GlcNAc(b1-6)]Gal(b1-4)Glc
How it was run: as §1

Fuc(a1-2)[Gal(a1-3)]Gal = target: Fuc(a1-2)[Gal(a1-3)]Gal
How it was run: as §1

[4] = target: Fuc(a1-2)[Gal(a1-3)]Gal(b1-4)GlcNAc(b1-2)Man(a1-3)[Fuc(a1-2)[Gal(a1-3)]Gal(b1-4)GlcNAc(b1-2)Man(a1-6)]Man(b1-4)GlcNAc(b1-4)[Fuc(a1-6)]GlcNAc
How it was run: as §1

[5] = target: Fuc(a1-2)[GalNAc(a1-3)]Gal(b1-3)GalNAc(b1-3)Gal(a1-4)Gal(b1-4)Glc
How it was run: as §1

[6] = target: Fuc(a1-2)[GalNAc(a1-3)]Gal(b1-3)GlcNAc(b1-2)Man(a1-3)[Fuc(a1-2)[GalNAc(a1-3)]Gal(b1-3)GlcNAc(b1-2)Man(a1-6)]Man(b1-4)GlcNAc(b1-4)[Fuc(a1-6)]GlcNAc
How it was run: as §1

[7] = target: Fuc(a1-2)[GalNAc(a1-3)]Gal(b1-4)GlcNAc(b1-2)Man(a1-3)[Fuc(a1-2)[GalNAc(a1-3)]Gal(b1-4)GlcNAc(b1-2)Man(a1-6)]Man(b1-4)GlcNAc(b1-4)GlcNAc
How it was run: as §1

[8] = target: Fuc(a1-3)[Gal(b1-4)]Glc6S
How it was run: as §1

[9] = target: Fuc(a1-3)[Gal3S(b1-4)]GlcNAc6S
How it was run: as §1

[10] = target: Gal(a1-3)Gal(b1-3)GlcNAc(b1-3)GalNAc
How it was run: as §1

[11] = target: Gal(a1-3)Gal(b1-3)[Fuc(a1-4)]GlcNAc(b1-2)Man(a1-3)[Gal(a1-3)Gal(b1-3)[Fuc(a1-4)]GlcNAc(b1-2)Man(a1-6)]Man(b1-4)GlcNAc(b1-4)GlcNAc
How it was run: as §1

Gal(a1-3)Gal(b1-4)Glc = target: Gal(a1-3)Gal(b1-4)Glc
How it was run: as §1

[12] = target: Gal(a1-3)Gal(b1-4)GlcNAc(b1-3)GalNAc
How it was run: as §1

[13] = target: Gal(a1-3)Gal(b1-4)[Fuc(a1-3)]GlcNAc
How it was run: as §1

Gal(a1-4)Gal(b1-4)Glc = target: Gal(a1-4)Gal(b1-4)Glc
How it was run: as §1

[14] = target: Gal(a1-4)Gal(b1-4)GlcNAc(b1-2)Man(a1-3)[Gal(a1-4)Gal(b1-4)GlcNAc(b1-2)Man(a1-6)]Man(b1-4)GlcNAc(b1-4)GlcNAc
How it was run: as §1

[15] = target: Gal(a1-4)Gal(b1-4)GlcNAc(b1-3)Gal(b1-4)Glc
How it was run: as §1

Gal(b1-3)Gal(b1-4)GlcNAc = target: Gal(b1-3)Gal(b1-4)GlcNAc
How it was run: as §1

Gal(b1-3)GalNAc = target: Gal(b1-3)GalNAc
How it was run: as §1

[16] = target: Gal(b1-3)GlcNAc(b1-3)Gal(b1-4)GlcNAc(b1-2)Man(a1-3)[Gal(b1-3)GlcNAc(b1-3)Gal(b1-4)GlcNAc(b1-2)Man(a1-6)]Man(b1-4)GlcNAc(b1-4)GlcNAc
How it was run: as §1

Gal(b1-3)GlcNAc6S = target: Gal(b1-3)GlcNAc6S
How it was run: as §1

[17] = target: Gal(b1-3)[Fuc(a1-4)]GlcNAc(b1-2)Man
How it was run: as §1

Gal(b1-4)Glc6S = target: Gal(b1-4)Glc6S
How it was run: as §1

Gal(b1-4)GlcNAc = target: Gal(b1-4)GlcNAc
How it was run: as §1

[18] = target: Gal(b1-4)GlcNAc(b1-2)[Gal(b1-4)GlcNAc(b1-6)]Man(a1-6)[Gal(b1-4)GlcNAc(b1-2)Man(a1-3)]Man(b1-4)GlcNAc(b1-4)GlcNAc
How it was run: as §1

[19] = target: Gal(b1-4)GlcNAc(b1-3)Gal(b1-4)GlcNAc(b1-2)Man(a1-3)[Gal(b1-4)GlcNAc(b1-3)Gal(b1-4)GlcNAc(b1-2)Man(a1-6)]Man(b1-4)GlcNAc(b1-4)[Fuc(a1-6)]GlcNAc
How it was run: as §1

[20] = target: Gal(b1-4)GlcNAc(b1-3)Gal(b1-4)GlcNAc(b1-3)Gal(b1-4)GlcNAc(b1-3)Gal(b1-4)GlcNAc(b1-3)Gal(b1-4)GlcNAc(b1-3)Gal(b1-4)GlcNAc(b1-2)Man(a1-3)[Gal(b1-4)GlcNAc(b1-3)Gal(b1-4)GlcNAc(b1-3)Gal(b1-4)GlcNAc(b1-3)Gal(b1-4)GlcNAc(b1-3)Gal(b1-4)GlcNAc(b1-3)Gal(b1-4)GlcNAc(b1-2)Man(a1-6)]Man(b1-4)GlcNAc(b1-4)GlcNAc
How it was run: as §1

[21] = target: Gal(b1-4)GlcNAc(b1-3)[Gal(b1-4)GlcNAc(b1-6)]Gal(b1-4)GlcNAc
How it was run: as §1

B1: Mincle (Bos taurus) (protein)
chain: MNSSTSPASQTERRCFSFQLFSWAIAGTSILLLSACFITRCVVTYSIFQLCDEKKFQPPGDSMELSCYNDGSGSVKNCCPLKWFHFQSSCYLFSPDTMSWRASLKNCSSMGAHLVVINTQEEQEFLYYTKPRKKEFYIGLTDQVTEGQWQWVDGTPFTKSLSFWDAGEPNNLVIVEDCATIRDSSNPRQNWNDVPCFFNMFRVCEMPERKI
With B1 the “glycan array binding signal (z-score)” value (Fuc(a1-2)Gal) was 3.49, the “glycan array binding signal (z-score)” value [1] was 1.4 and the “glycan array binding signal (z-score)” value [2] was -0.168. For the same binder, the “glycan array binding signal (z-score)” value [3] was -0.411, the “glycan array binding signal (z-score)” value (Fuc(a1-2)[Gal(a1-3)]Gal) was -0.737 and the “glycan array binding signal (z-score)” value [4] was -0.601. For the same binder, the “glycan array binding signal (z-score)” value [5] was -0.374, the “glycan array binding signal (z-score)” value [6] was 0.364 and the “glycan array binding signal (z-score)” value [7] was 0.419. The “glycan array binding signal (z-score)” value [8] was -0.342, the “glycan array binding signal (z-score)” value [9] was -0.116 and the “glycan array binding signal (z-score)” value [10] was 0.019. The “glycan array binding signal (z-score)” value [11] was 1.26, the “glycan array binding signal (z-score)” value (Gal(a1-3)Gal(b1-4)Glc) was 0.058 and the “glycan array binding signal (z-score)” value [12] was -0.713. For the same binder, the “glycan array binding signal (z-score)” value [13] was -0.559, the “glycan array binding signal (z-score)” value (Gal(a1-4)Gal(b1-4)Glc) was -0.565 and the “glycan array binding signal (z-score)” value [14] was 0.919. For the same binder, the “glycan array binding signal (z-score)” value [15] was -0.763, the “glycan array binding signal (z-score)” value (Gal(b1-3)Gal(b1-4)GlcNAc) was -0.462 and the “glycan array binding signal (z-score)” value (Gal(b1-3)GalNAc) was -0.37. For the same binder, the “glycan array binding signal (z-score)” value [16] was 0.271, the “glycan array binding signal (z-score)” value (Gal(b1-3)GlcNAc6S) was -0.773 and the “glycan array binding signal (z-score)” value [17] was 1.34. For the same binder, the “glycan array binding signal (z-score)” value (Gal(b1-4)Glc6S) was 0.6, the “glycan array binding signal (z-score)” value (Gal(b1-4)GlcNAc) was -0.249 and the “glycan array binding signal (z-score)” value [18] was -0.55. The “glycan array binding signal (z-score)” value [19] was 1.11, the “glycan array binding signal (z-score)” value [20] was 0.667 and the “glycan array binding signal (z-score)” value [21] was -1.01.
